Experimental findings from PubChem BioAssay AID504332 (National Center for Advancing Translational Sciences (NCATS), 2011) are described below.

Where “and” joins values, the source holds several entries; their conditions need not be identical. Equal entries are not always repeated. The campaign covered roughly 350,000 compounds. About 31,000 (8.9%) were called active. Not shown: some 15% with an inconclusive outcome. Calls come from the whole dose curve; as a rule, active = well fitted inhibition curve with a large enough effect; inconclusive = small, poorly fitted or top-dose-only effect; inactive = no such curve, though single readings can be large or run the other way. What follows is part of a selection rich in actives, with near analogues and random picks from the rest. Entries that show only a call come without a potency. Where a structure was tested more than once in an assay, its records may differ in their call.
Potency is the fitted concentration of half-maximal effect.

Histone-lysine N-methyltransferase EHMT2 (Homo sapiens), sequence (Q96KQ7 913-1193 limits assumed): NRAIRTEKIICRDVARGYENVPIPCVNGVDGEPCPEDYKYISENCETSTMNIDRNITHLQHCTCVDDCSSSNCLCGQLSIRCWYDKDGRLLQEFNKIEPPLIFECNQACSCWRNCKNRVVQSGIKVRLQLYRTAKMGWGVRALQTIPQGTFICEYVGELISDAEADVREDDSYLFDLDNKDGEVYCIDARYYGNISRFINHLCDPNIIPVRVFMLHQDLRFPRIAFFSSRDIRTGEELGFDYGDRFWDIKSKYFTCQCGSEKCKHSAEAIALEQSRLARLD

For the test, the target named is Histone-lysine N-methyltransferase EHMT2 (Homo sapiens) (UniProt Q96KQ7). Kind of test: qHTS Assay for Inhibitors of Histone Lysine Methyltransferase G9a. Note: nearly all actives have a fitted effect of over 75% in size. The settings on record: G9a H3K9 monomethylation, AlphaScreen, 2 h; series mostly up to 59 µM. An outline of the steps:
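G9a (20 nM) preincubated 15 min RT with compounds, then 500 nM biotinylated H3K9 peptide and 20 uM SAM added; 2 h RT reaction. Monomethyl-H3K9 product detected by AlphaScreen with anti-H3K9me1 antibody, streptavidin donor and anti-rabbit IgG acceptor beads.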
For orientation: In qHTS, concentration-response curves come from the screen itself.
Regarding `Cc1ccc(CNC(=O)CC(NC(=O)c2ccccc2)c2ccccc2)cc1` (stereo not drawn), the activity, negative = inhibition is 12.4% [at 12.7 µM] (inactive).

Turning to `Cc1ccccc1NC(=O)Cn1c(=O)n(CCc2ccccc2)c(=O)c2ccccc21`, the Potency result was “inactive”.

On to `CCOc1ccc(C(C)=O)cc1COC(=O)CN1C(=O)NC2(CCCC2)C1=O`, for which the Potency is 56.2 µM (active).

Take `CC1CCCCC12NC(=O)N(CC(=O)OCC(=O)NCc1ccc(F)cc1)C2=O` (stereo not drawn): the Potency entry was “inactive”.

On to `CS(=O)(=O)c1sc(C(=O)NC(=S)Nc2ccc(OC(F)(F)F)cc2)c2c1C=CCC2`, for which the Potency is 50.1 µM (active).

Take `CC(=O)c1ccc(NC(=O)C2CCN(S(=O)(=O)c3c(C)noc3/C=C/c3ccc(C)cc3)CC2)cc1`: the Potency entry is “inactive”.

As for `O=C(COC(=O)c1ncc(Cl)c(Cl)c1Cl)NNC(=O)c1ccccc1`, the activity, negative = inhibition was 5.49% [at 102 µM] (inactive).

For `CCOC(=O)c1sc(NC(=O)c2ccncc2)nc1C`, the Potency result was “inactive”.

Regarding `Cc1nnc(SCC(N)=O)n1CC1CCCO1` (stereo not drawn), the activity, negative = inhibition was -0.186% [at 2.33 µM] (inactive).

Regarding `O=C(Cn1ncn2nc(-c3cccs3)cc2c1=O)NCc1cccc(Br)c1`, the Potency result was “inactive”.

Turning to `COc1ccc(C2CC(=O)Oc3ccc(C(C)(C)C)cc32)cc1` (stereo not drawn), the Potency entry is “inactive and 44.7 µM (active)”.

As to `COc1cc(NC(=O)CSc2nc3nc(C)c(Cc4ccc(C)cc4)c(C)n3n2)cc(OC)c1OC`, the Potency entry was “inactive”.

Turning to `CCc1nn(CCCC(=O)Nc2ccc(C)cc2C)c(=O)c2cc3occc3n12`, the Potency entry was “inactive”.

As for `Cc1nc2ccccn2c(=O)c1NC(=O)c1cccs1`, the Potency entry is “inactive”.

As to `O=C(CCC(=O)N1CC2CCCN2c2ccccc21)NCc1ccccc1Cl` (stereo not drawn), the Potency entry is “inactive”.

As to `COc1cc(OC)c2c(c1)OC(=O)CC2c1cc(OC)c(OC)c(OC)c1` (stereo not drawn), the Potency entry is “inactive”.

In the case of `CCCCOC(=O)/C(C#N)=C/c1ccc(-c2cccc(C(F)(F)F)c2)o1`, the Potency entry was “inactive”.

On to `COc1ccccc1N1CC(C(=O)Nc2nnc(SCC(=O)NCC3CCCO3)s2)CC1=O` (stereo not drawn), for which the Potency was 31.6 µM (active).

In the case of `CSc1ncccc1C(=O)Nc1ccc(C)cn1`, the Potency entry was “inactive”.

With `Cc1cc(C)cc(NC(=O)CCCc2nc(-c3ccccc3Cl)no2)c1`, the Potency entry is “inactive”.

As to `Cc1ccc(S(=O)(=O)N2CCOCC2)cc1C(=O)Nc1ccccc1N1CCCC1`, the activity, negative = inhibition was 11% [at 0.501 µM] (inactive).

For the compound `COCCCNC(=S)NC(=O)c1ccccc1`, the Potency entry is “inactive”.

In the case of `CSCCC(NC(=O)c1ccco1)C(=O)NCCc1ccc(F)cc1` (stereo not drawn), the activity, negative = inhibition is 40.1% [at 12.7 µM] (inactive).

On to `CN(C(=O)CSc1nc2ccccc2n1Cc1ccccc1C#N)c1ccccc1`, for which the Potency entry was “inactive”.

Take `COc1ccccc1CNS(=O)(=O)c1cc(C(=O)NCc2ccccn2)c(Cl)cc1Cl`: the Potency result is “inactive”.

`O=C(c1ccccc1)N1CCN(c2ccc([N+](=O)[O-])c(NCc3ccco3)c2)CC1`: the activity, negative = inhibition is 44.5% [at 0.501 µM] (inactive).

Take `COc1ccc(CC(=O)N/N=C/c2cc([N+](=O)[O-])cc(Br)c2O)cc1`: the Potency result is “inactive”.

On to `Fc1cccc(Cl)c1CSc1ccc(-c2ccco2)nn1`, for which the Potency was 31.6 µM (active).

As for `COc1cc(C(=O)N2CCN(C)CC2)cc(OC)c1OC`, the activity, negative = inhibition is -4.42% [at 102 µM] (inactive).

As to `CC(C)c1ccc(C(=O)NCCCc2ccccc2)cc1`, the Potency entry is “inactive”.

`CCCN(CCC)c1nc2c(C)cccn2c(=O)c1/C=C1/SC(=S)N(Cc2ccco2)C1=O`: the Potency was 39.8 µM (active).

Consider `N#Cc1c(-c2cccs2)nc(SCC(=O)c2ccc(Br)cc2)[nH]c1=O`, for which the Potency is 39.8 µM (active).

Take `COc1ccc(CCC(=O)NCc2ccc3c(c2)CCN3C(=O)c2ccc(F)cc2)cc1`: the Potency result was “inactive”.

For the compound `CCOC(=O)C1CCCN(C(=O)c2ccc(C)c(S(=O)(=O)N3CCCCC3)c2)C1` (stereo not drawn), the activity, negative = inhibition is 38.4% [at 12.7 µM] (inactive).

Consider `CCC(C)c1ccc2oc(-c3ccc(NC(=O)c4cc5ccccc5o4)cc3)nc2c1` (stereo not drawn), for which the Potency result is “inactive”.

Turning to `Cc1cc(C)c(SCCc2ccncc2)c(C)c1`, the Potency entry was “inactive”.

`O=C(NCCN1CCN(C(=O)c2cccc([N+](=O)[O-])c2)CC1)C(=O)NCc1ccc(Cl)cc1`: the activity, negative = inhibition is 1.83% [at 102 µM] (inactive).

With `CCCOC(=O)C1=C(C)NC2=C(C(=O)C(C(=O)OC)C(C)C2)C1c1ccc(N(C)C)cc1` (stereo not drawn), the Potency is 44.7 µM (active).

For `Cc1cc(F)ccc1NC1(c2ccccc2)C(=O)c2ccccc2C1=O`, the Potency was 14.1 µM (active).

For `Cc1ccc2c(c1)N(C(=O)CCC(=O)NCc1ccccc1F)CC(C)O2` (stereo not drawn), the Potency result was “inactive”.

Regarding `COc1ccc(C(C)(C)C)cc1NC(=O)CCN1C(=O)C2CCCCC2C1=O` (stereo not drawn), the activity, negative = inhibition is -24.5% [at 12.7 µM] (inactive).

Turning to `CCOC(=O)c1c(NC(=O)COc2cc(C)ccc2C(C)C)sc(C)c1C`, the Potency is 1.78 µM (active).

As for `COc1cccc(-c2cc(C(=O)N/N=C/c3ccc(OC)c(COC(C)=O)c3)c3ccccc3n2)c1`, the activity, negative = inhibition is -1.31% [at 102 µM] (inactive).

Turning to `CCOC(=O)N1CCN(Cc2nc3cc(NC(C)=O)ccc3n2C)CC1`, the Potency entry is “inactive”.

Consider `FC(F)(F)c1ccc2nnc(-c3c(Cl)cccc3Cl)n2c1`, for which the Potency is 44.7 µM (active).

For `CC1=NN(c2ccc(Cl)c(C(=O)O)c2)C(=O)/C1=C/c1ccc(-c2ccccc2[N+](=O)[O-])o1`, the Potency is 31.6 µM (active).

On to `COC(=O)Cc1ccc(OC(=O)C2CCN(S(=O)(=O)c3ccc(OC)c(OC)c3)CC2)cc1`, for which the activity, negative = inhibition is 13.8% [at 12.7 µM] (inactive).

With `Cc1cc(NCc2ccco2)n2c(nc3ccccc32)c1C#N`, the Potency entry was “inactive”.

As for `O=C(CSc1nc(=O)[nH]c2c1CCCC2)Nc1cc(C(F)(F)F)ccc1Cl`, the Potency result was “inactive”.

On to `Cc1ccc2c(=O)c(C(=O)c3cccc(Cl)c3)cn(CC(=O)NCc3ccccc3)c2n1`, for which the Potency entry was “inactive”.

As for `O=C(c1ccco1)N1CCC2(CC1)CN(c1ncccn1)C2`, the activity, negative = inhibition was 6.99% [at 12.7 µM] (inactive).

With `Cc1ccc(Nc2nc(N)nc(CN3CCN(Cc4ccccc4)CC3)n2)cc1Cl`, the Potency was 50.1 µM (active).

In the case of `CCc1ccccc1N1C(=O)C2C3CC(=O)C(c4ccccc43)C2C1=O` (stereo not drawn), the activity, negative = inhibition is 19.2% [at 102 µM] (inactive).

Take `COc1ccc(Cc2nnc(SCC(=O)N(c3ccccc3)C(C)C)n(N)c2=O)cc1`: the Potency entry is “inactive”.

As to `CCOc1ncccc1C(=O)OCC(=O)N1c2ccccc2CC1C` (stereo not drawn), the Potency result is “inactive”.

With `Cc1ccc(Cl)cc1N1CCN(C(=O)CN2C(=O)COc3ccc(S(=O)(=O)N4CCOCC4)cc32)CC1`, the Potency result was “inactive”.

With `O=C(NCc1ccccc1)c1ccc2c(c1)nc1n2CCCCC1`, the Potency entry was “inactive”.

In the case of `Cn1c(-c2sc3cc(C(F)(F)F)cnc3c2-c2ccccc2)n[nH]c1=S`, the Potency was 2.24 µM (active).

For `CC(C)N(Cc1nnc(-c2ccc(Cl)cc2)o1)C(=O)C1=COCCO1`, the Potency result is “inactive”.

For the compound `CCOC(=O)c1ccc(NC(=O)CCS(=O)(=O)c2ccc(C)cc2)cc1`, the Potency entry was “inactive”.

As for `CCCCn1c(N)c(N(CCC(C)C)C(=O)COC(=O)c2ccc(CC)cc2)c(=O)[nH]c1=O`, the activity, negative = inhibition is -39.5% [at 102 µM] (inactive).

Regarding `COc1ccc(NC(=O)CCNS(=O)(=O)c2ccc3c(c2)c(=O)n(C)c(=O)n3C)cc1OC`, the Potency result was “inactive”.

`O=C(CCC(=O)c1ccccc1)NCc1cccc(C(F)(F)F)c1`: the Potency result is “inactive”.

Regarding `COc1ccc(Cc2nc3ccc(C(=O)NCC4CCOCC4)cc3o2)cc1OC`, the activity, negative = inhibition was 31.4% [at 102 µM] (inactive).

`Cc1cc(C)cc(NS(=O)(=O)Cc2ccccc2)c1`: the Potency entry is “inactive”.

Consider `CCCCn1c(=N)c(S(=O)(=O)c2ccccc2)cc2c(=O)n3cccc(C)c3nc21`, for which the Potency entry was “inactive”.

As for `CCOC(=O)c1c(SCC(=O)Nc2cccc(C)c2C)nc(=O)[nH]c1C`, the Potency entry was “inactive”.

`CCn1cc(C(=O)N2CCN(c3cc(Cl)ccc3C)CC2)c(=O)c2cc(S(=O)(=O)N3CCCC3)ccc21`: the Potency entry was “inactive”.

Take `CC(C)NC(=O)/C(C#N)=C\c1ccc(N(C)C)c(Br)c1`: the Potency is 39.8 µM (active).

With `COc1ccc(C(=O)NC(=S)N2CCNC(=O)C2CC(=O)OC(C)C)cc1` (stereo not drawn), the Potency is 25.1 µM (active).

On to `O=C(C1CCC1)N1CCN(S(=O)(=O)c2ccc([N+](=O)[O-])cc2)CC1`, for which the activity, negative = inhibition was -3.47% [at 12.7 µM] (inactive).

As for `COc1ccc(Cl)cc1NC(=O)CCn1c(=O)c2cccn2c2ccccc21`, the Potency entry is “inactive”.

Turning to `O=[N+]([O-])c1cccc(/C=N/Nc2ncc(Br)cn2)c1`, the activity, negative = inhibition was 18% [at 0.501 µM] (inactive).

For the compound `CC(=O)c1ccc(OCCN2CCOCC2)cc1`, the Potency is 25.1 µM (active).

Consider `CC(C)(C)SCCSC1=CC(=O)CC(c2ccccc2)C1` (stereo not drawn), for which the Potency entry was “inactive”.

Turning to `Brc1ccc(CSc2ccc(-c3ccco3)nn2)cc1`, the Potency result is “inactive”.

With `COC(=O)c1cc(Cl)c(NC(=O)c2ccco2)cc1OC`, the Potency entry was “inactive”.

Consider `COCCN1C(=O)N[C@@H](c2ccccc2)C(C(=O)OC)=C1C`, for which the Potency result was “inactive”.

For `COc1ccccc1Cc1nc2ccccc2nc1SCC(=O)N1CCCc2ccccc21`, the Potency entry is “inactive”.

Take `CCS(=O)(=O)Nc1ccc(C(=O)NCCSc2ccccc2)cc1`: the Potency was 79.4 µM (active).

With `CCN(CC)CCNC(=O)c1cc2c(=O)oc3ccc(C)cc3c2s1`, the Potency result is “inactive”.

Turning to `COc1ccccc1OCCNCC(O)COc1cccc2[nH]c3ccccc3c12` (stereo not drawn), the Potency entry is “inactive”.

As to `Cc1sc(NC(=O)c2ccc3ncsc3c2)c(C(N)=O)c1C`, the Potency result is “inactive”.

For `COc1cc(NC(=O)c2cccnc2SC)cc(OC)c1`, the Potency entry is “inactive”.

`COc1ccc2ncc3c(-c4ccc(C)c(C)c4)nn(CC(=O)NC4CCCC4)c3c2c1`: the Potency result was “inactive”.

`CC(C)C(=O)Nc1cccc(C(=O)Nc2ccc3c(c2)OCO3)c1`: the Potency entry is “inactive”.

As to `COc1cccc(Nc2nc3ccccc3c3nncn23)c1`, the Potency result is “inactive”.

Regarding `COc1ccc(C/C(C)=N/NC(=O)c2ccncc2)cc1`, the Potency result is “inactive”.

As for `COc1ccc(-c2nc(CS(=O)CC(=O)N3CCc4ccccc4C3)c(C)o2)cc1` (stereo not drawn), the Potency was 28.2 µM (active).

Consider `Cc1ccc(Cn2c(C)c3cnn(CC(=O)NCc4ccccc4)c(=O)c3c2C)cc1`, for which the Potency entry was “inactive”.

For the compound `O=C(CN1CCOCC1)Nc1cc(Cl)ccc1Cl`, the Potency result is “inactive”.

With `O=C(Nc1ccc(S(=O)(=O)N2CCCCCC2)cc1)c1c(F)cccc1F`, the activity, negative = inhibition was -5.59% [at 12.7 µM] (inactive).

Take `COc1ccc(-n2c(=O)c3c(c4cc(OC)ccc4n3C)n(Cc3cccc(C)c3)c2=O)cc1`: the Potency result is “inactive”.
